Sampled rows, rich in hits. Any-hit rate of the full collection: about 4.4%.
TRHR agonist = agonists of human TRH receptor | P34981 | TRHR cells, calcium flux fluo-8, FDSS agonist mode | activation, % at 2 µM | 360,000 tested, 0.18% active | AID 493084; also: 0% is about no effect
Target sequence (P34981 whole entry, looked up): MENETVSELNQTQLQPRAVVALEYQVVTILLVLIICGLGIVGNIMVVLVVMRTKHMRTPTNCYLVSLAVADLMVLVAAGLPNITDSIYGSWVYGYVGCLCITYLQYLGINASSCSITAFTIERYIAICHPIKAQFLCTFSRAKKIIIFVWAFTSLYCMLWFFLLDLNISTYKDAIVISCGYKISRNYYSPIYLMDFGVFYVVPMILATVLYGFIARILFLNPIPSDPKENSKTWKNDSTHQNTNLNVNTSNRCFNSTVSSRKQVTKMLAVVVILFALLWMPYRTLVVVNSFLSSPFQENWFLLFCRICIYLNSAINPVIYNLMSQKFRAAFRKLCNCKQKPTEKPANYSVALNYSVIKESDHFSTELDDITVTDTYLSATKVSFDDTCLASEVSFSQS
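TRHR-expressing cells loaded with fluo-8 calcium dye; 23 nL library compound pin-transferred, kinetic FDSS fluorescence (Ex 480/Em 530) recorded about 180 s for agonist-induced calcium release, before a 10 nM TRH EC20 addition for potentiator mode.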
D1 potentiator = potentiators of human D1 dopamine receptor. P21728. HEK293 TREx D1 cells, calcium flux, dopamine EC20 potentiation. potentiation, % at 10 µM. 360,000 tested, 0.036% active; in the data active = potentiation above about 30%; also: 0% is about no effect
D1 antagonist = human D1 dopamine receptor antagonism | activity change, negative = inhibition, % at 10 µM | 360,000 tested, 3.2% active | HEK293 TREx D1 cells, calcium flux, dopamine EC80; hits give low values | P21728; in the data active = activity change below about -30%; also: % is scaled to controls: 0 for no effect and ±100 for the full control effect
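Compound effects on dopamine-evoked calcium signalling were measured in tetracycline-induced HEK293 Trex D1 cells. Dopamine at EC80 followed a 180 s compound pre-read, and fluorescence was tracked kinetically for 180 s more.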
D1 ag = agonists of human D1 dopamine receptor; activation, % at 2 µM; 360,000 tested, 1% active; HEK293 T-REx D1 cells, calcium flux, agonist mode; P21728; also: 0% is about no effect
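Inducible HEK293 T-REx D1 cells, force-coupled to calcium signalling, were plated at 4000 cells/well with tetracycline and held overnight at 30 C. After no-wash calcium dye loading, compound-evoked calcium rise over 180 s flagged agonists.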
TRHR PAM = allosterically enhances the human TRH receptor. P34981. TRHR cells, fluo-8 calcium fluorescence, EC20 TRH enhancement. enhancement, % at 2 µM. 360,000 tested, 0.66% active. AID 493056; in the data active = enhancement above about 30%; also: 0% is about no effect
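TRHR-expressing cells loaded with fluo-8 calcium dye were read kinetically (ex 480/em 530) during compound addition, then stimulated with an EC20 of TRH (10 nM final). Enhancement of the Gq-mediated intracellular calcium response was scored.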
USP1 inh = blocks the human USP1/UAF1 deubiquitinase complex; recombinant USP1/UAF1, Ub-Rhodamine cleavage fluorescence; O94782; Potency, µM (titrated, usually from 57.1 µM), for inactives: top-dose activity change, negative = inhibition, actives largely listed as inhibitors; 390,000 tested, 0.23% active; active = well fitted inhibition curve with a large enough effect; inconclusive = small, poorly fitted or top-dose-only effect; inactive = no such curve, though single readings can be large or run the other way; also: potency is read from the fitted curve at half-maximal effect; % is scaled to controls: 0 for no effect and ±100 for the full control effect; nearly all actives have a fitted effect of over 60% in size
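Step one: compound is pinned into 1nM USP1/UAF1 in HEPES pH 7.8 buffer with TCEP. Step two: 15 min room-temperature incubation. Step three: Ub-Rho (150nM final) starts cleavage, tracked by fluorescence over six one-minute reads.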
* hit, by the source's call; ? = inconclusive; · = no result given. Rule as the data show it, unless noted: active = activation above about 30%; inactive = the rest.

SMILES	TRHR agonist	D1 potentiator	D1 antagonist	D1 ag	TRHR PAM	USP1 inh
Oc1cc2c(cc1O)[C@@H](c1ccccc1)CNCC2	-1	-6	-91*	5	-7	-21%
Cc1cccc(NC(=O)Cn2c(=O)nc(-c3ccccc3)c3ccccc32)c1C	-1	0	8	-1	-2	-5%
C=C(C)Cn1c(SCC(=O)Nc2cccc(Cl)c2)nc2sc3c(c2c1=O)CCCC3	-1	0	-3	4	0	-19%
CCC(C(=O)NCc1ccco1)n1nc(C)c2c(C)n(-c3ccc(C)cc3)nc2c1=O (configuration not stated)	-1	-7	-5	-2	-3	-20%
COc1cccc(N2CCN(Cc3nc(N)nc(Nc4ccccc4)n3)CC2)c1	-1	-5	-15	0	9	-23%
O=C(Nc1ccc(F)c(F)c1)c1ccc(F)c(S(=O)(=O)N2CCOCC2)c1	0	-3	-33*	15	-7	·
CCOC(=O)CSc1nc2ccc(NC(=O)c3ccc(Cl)cc3)cc2s1	2	-1	-22	11	0	?
CC(C)CCNC(=O)Nc1ccc2c(c1)N(C)C(=O)c1ccccc1S2	-1	-1	7	-2	0	-15%
Cc1ccc2cc(CCNC(=O)c3cccs3)c(=O)[nH]c2c1	-1	-4	11	-4	2	-21%
CC(C)CCOc1ccc(C(=O)NCC2OCCc3ccccc32)cc1 (configuration not stated)	0	-3	-2	12	-6	-8%
COc1ccccc1C(=O)Nc1ccc2nc(SCCOc3ccccc3C)sc2c1	-1	1	-22	11	10	-7%
COc1cccc(-c2nnn(CCC(=O)O)n2)c1	0	-10	-40*	0	-7	-7%
COc1ccc(NC(=O)CCN2CCN(S(=O)(=O)c3ccc(C(C)C)cc3)CC2)cc1	-2	0	-3	-1	2	-4%
CCOc1ccc(Nc2nc(N)c([N+](=O)[O-])c(N3CCN(CC)CC3)n2)cc1	0	-7	4	0	21	-8%
CCCCn1c(N)c(NCC(C)C)c(=O)[nH]c1=O	0	1	-46*	2	-6	-5%
CCOc1cc(C2C3=C(CCCC3=O)Nc3ccc4ncccc4c32)ccc1O (configuration not stated)	0	0	-15	7	-1	-7%
O=C(Cn1nc(-c2ccccc2)ccc1=O)NCc1ccc2c(c1)OCO2	-1	33*	-5	-1	14	-7%
CNC(=O)CSc1nc2cccnc2n1C1CCCCC1	0	-6	-15	1	0	-20%
CCOc1ccccc1Nc1nnc(-c2cc3cc(OC)ccc3oc2=O)s1	4	-3	-15	56*	-2	-26%
COc1ccc(CCNC(=O)Cn2nc(C)c3c(C)n(-c4ccc(C)cc4)nc3c2=O)c(OC)c1	-1	-2	-43*	2	-8	-30%
COc1cccc(NC(=O)CSc2nc(=O)n(Cc3ccncc3)c3c2CCCC3)c1	0	37*	0	2	-2	-5%
CCOC(=O)c1c(C)oc2nc(C)nc(NCc3ccccc3Cl)c12	0	0	1	1	10	-5%
O=C(O)CCCCCNCc1ccncc1	1	-10	-41*	1	-3	-5%
CNC(=O)Nc1cccc(C(F)(F)F)c1	-1	-2	12	3	2	-7%
COc1ccc(NC(=O)c2c(NCc3cccc(OC)c3)sc3c2CCC3)cc1	0	-3	-4	2	-3	-19%
Cc1ccc(Cl)cc1-n1ncc2c(Nc3cccc(C)c3C)ncnc21	5	-2	4	57*	5	-13%
CCn1cc(C(=O)N2CCN(c3cc(Cl)ccc3C)CC2)c(=O)c2cc(S(=O)(=O)N3CCOCC3)ccc21	0	-3	-6	1	-11	?
O=C(COc1ccc2ccc(=O)oc2c1)Nc1ccc(CCO)cc1	0	-3	-49*	2	-3	-20%

Assay outcomes deposited in PubChem by National Center for Advancing Translational Sciences (NCATS).
